Assay [1] has as its system TAB165. Put plainly: qHTS profiling for inhibitors of Plasmodium falciparum proliferation (AID 504749).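 Note: 0% = DMSO vehicle and full inhibition = artemisinin control.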 The note with it: P. falciparum in erythrocytes, SYBR Green DNA, 72 h; series mostly up to 28.7 µM. The gist of the method: (§1)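 Fluorescence of SYBR Green-bound parasite DNA, read at 485/535 nm, served as the growth measure. Infected erythrocytes were cultured with compound 72 h; artemisinin (0.29 uM) and DMSO wells defined the normalization range.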

Assay [2] relates to W2. The description is as above. Particulars: P. falciparum in erythrocytes, SYBR Green DNA, 72 h; series mostly up to 28.7 µM. The gist of the method: as §1
Assay [3] relates to CRL-7250. Briefly: Cytotoxic Profiling of Annotated Libraries Using Quantitative High-Throughput Screening (AID 1296008). For max response: % is set by controls: 0 for no effect and ±100 for the full control effect. Note: potency is the fitted concentration of half-maximal effect. The note with it: Five cell lines viability, CellTiter-Glo ATP luminescence, 48-72 h; max response: active compounds read low. Summed up: (§2)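 Compounds were pin-transferred onto cells and incubated 48 or 72 hr at 37 degree Celsius, 95% humidity. CellTiter-Glo was added, plates sat 10 min at room temperature, then ATP-coupled luminescence was imaged as the viability read-out.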

Assay [4] deals with HEK293. Described as above. The note with it: Five cell lines viability, CellTiter-Glo ATP luminescence, 48-72 h; max response: active compounds read low. Summed up:
as §2

In assay [5] the test system is HaCat. The assay is described as above. The note with it: Five cell lines viability, CellTiter-Glo ATP luminescence, 48-72 h; max response: active compounds read low. Summed up: as §2
For assay [6], the system named is KB-3-1. Described as above. The note with it: Five cell lines viability, CellTiter-Glo ATP luminescence, 48-72 h; max response: active compounds read low. The gist of the method:
as §2

Assay [7] relates to NIH3T3. Described as above. The note with it: Five cell lines viability, CellTiter-Glo ATP luminescence, 48-72 h; max response: active compounds read low. The gist of the method: as §2
The subject of assay [8] is HACAT. Briefly: qHTS assay to identify novel small-molecules to repurpose for Merkel cell carcinoma treatment (AID 1296009). For activity change, negative = cytotoxicity: % is set by controls: 0 for no effect and ±100 for the full control effect. Particulars: MCC and control cell lines, CellTiter-Glo viability, 72 h; at 44.8 µM (top of the series) unless noted. The gist of the method: (§3)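 Luminescence from CellTiter-Glo, read 10 min after addition at room temperature, reported viability following a 72 hr, 37 degree celsius treatment with NPC or MIPE compounds in titration; values normalized to plate controls.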

The subject of assay [9] is HEK293T. Described as above. The note with it: MCC and control cell lines, CellTiter-Glo viability, 72 h; at 44.8 µM (top of the series) unless noted. The gist of the method:
as §3

For assay [10], the system named is MCC-13. Described as above. The note with it: MCC and control cell lines, CellTiter-Glo viability, 72 h; series mostly up to 46 µM. Summed up:
as §3

SMILES strings stand for the structures. Values joined by “and” are separate entries in the source; they are usually repeats but may differ in a detail not shown here. Equal entries are not always repeated. Records with an inconclusive call do not appear. A number with no mark means an inactive call. Active and inactive are the calls of the source. Calls come from the whole dose curve; as a rule, active = well fitted inhibition curve with a large enough effect; inconclusive = small, poorly fitted or top-dose-only effect; inactive = flat fitted curve, though single readings scatter.

The results in this text go back to PubChem BioAssay (NCATS).
Note: nearly all actives have a fitted effect of over 60% in size.

As for `O=S(=O)(O)c1cc(I)c(O)c2ncccc12`, the Potency entry in assay [1], in assay [2] and in assay [10] was “inactive” in each case. For the same compound, the max response in assay [3] is 1.34%; in [6], -3.56%; in [7], -0.492%. For the same compound, the result in [4], in assay [5], in assay [8] and in [9] was inactive.

Turning to `C[C@@H]1CCN(C(=O)[C@H](CCCN=C(N)N)NS(=O)(=O)c2cccc3c2NC[C@H](C)C3)[C@@H](C(=O)O)C1`, the max response is 0.468% in assay [3], 0.409% in [5] and 1.81% in assay [6]. Also, the outcome in assay [4], in assay [7] and in assay [9] was inactive. In addition, the Potency entry in [10] is “inactive”.

With `Nc1cc(=O)[nH]c(N)n1`, the compound was called inactive in assay [3], in assay [5] and in assay [8]. In addition, the max response in [4] is 4.25%; in assay [6], -2.08%; in assay [7], -15.9%. Further, the Potency entry in [10] was “inactive”.

Consider `O=C1N=C(O)CN1/N=C/c1ccc(-c2ccc([N+](=O)[O-])cc2)o1`, for which the call in assay [3], in assay [5] and in [8] was inactive. Besides, the max response is -11.3% in assay [4], 4.36% in assay [6] and -4.3% in [7]. The Potency result in assay [10] is “inactive”.

With `CCn1cc(C(=O)O)c(=O)c2cnc(N3CCNCC3)nc21`, the Potency entry in assay [1], in [2] and in assay [10] was “inactive” in each case. Moreover, the max response in assay [3] was -6.3%; in [5], -4.47%; in assay [6] it was -0.342%. The outcome in assay [4], in assay [7] and in assay [9] was inactive.

`CCC(=O)Nc1ccc(O)cc1`: the Potency entry in [1], in assay [2] and in [10] was “inactive” throughout. The max response in assay [3] is -0.238%; in assay [6], 18.3%; in assay [7], 0.658%. The call in assay [4], in [5], in [8] and in [9] was inactive.

As for `CC1(C)S[C@@H]2[C@H](NC(=O)Cc3ccccc3)C(=O)N2[C@H]1C(=O)O` (tested in a mixture with another compound), the compound was called inactive in assay [3], in [4], in assay [7] and in [9]. Besides, the figures for the max response in [5] and in [6] were -1.15% and 9.18%, respectively. Besides, the Potency entry in assay [10] was “inactive”.

Regarding `CCCCCCCCCCCCCCCCCCOCC(O)CO` (stereo not drawn), the Potency entry in assay [1], in [2] and in assay [10] was “inactive” throughout. In addition, the result in assay [3], in assay [4], in assay [5], in [8] and in [9] was inactive. The max response in [6] was 4.03%; in assay [7] it was 4.13%.

Take `Cc1ncc(COP(=O)(O)O)c(C=O)c1O`: the Potency entry in assay [1], in assay [2] and in assay [10] was “inactive” each time. Moreover, the max response in assay [3] was 2.82%; in [6] it was -1.97%; in assay [7] it was 3.84%. Besides, the compound was classed as inactive in assay [4], in [5], in assay [8] and in assay [9].

For `[O-][n+]1cccc(CO)c1`, the Potency entry in assay [1], in assay [2] and in assay [10] was “inactive” throughout. Also, the max response is -1.91% in assay [3] and 4.61% in assay [6]. Also, the result in assay [4], in assay [5], in [7], in [8] and in [9] was inactive.

Take `CO/N=C(\C(=O)N[C@@H]1C(=O)N2C(C(=O)O)=C(CSc3nc(=O)c(O)nn3C)CS[C@H]12)c1csc(N)n1`: the max response was 1.86% in assay [3], -21.1% in assay [5] and -0.48% in [6]. In addition, the compound was called inactive in assay [4], in [7] and in assay [9]. In addition, in assay [10], the Potency entry is “inactive”.

For `NC(N)=NCCC[C@H](N)C(=O)O`, the result in assay [3], in assay [5] and in assay [7] was inactive. The max response in assay [4] was -4.96%. The outcome in [8] was “inactive [at 4.96 µM]”. Moreover, in assay [10], the activity change, negative = cytotoxicity is 10.7% [at 4.84 µM].

Regarding `O=C(O)CN1C(=O)c2cccc3cccc(c23)C1=O`, the Potency entry in [1], in assay [2] and in assay [10] was “inactive” each time. The max response in assay [3] was -6.05%; in [7], 0.928%. Moreover, the result in assay [4], in assay [5], in [8] and in assay [9] was inactive.

Regarding `CC[N+](CC)(CC)CCOc1ccc(/C=C/c2ccccc2)cc1`, the Potency is 1.06 µM (active) in assay [3], 4.73 µM (active) in assay [4] and 8.41 µM (active) in assay [5]. In addition, the max response in assay [6] was -18.6% and -29.7%; in assay [7] it was -21.5%. Also, the Potency result in assay [10] is “inactive”.

On to `O=C(O)[C@@H]1CSCN1`, for which the Potency entry in assay [1] and in assay [10] was “inactive” each time. Moreover, the max response in [3] was -15.8%. In addition, the compound was called inactive in [4], in assay [5], in assay [7], in assay [8] and in assay [9].
